NPC1 prom act = qHTS Assay for NPC1 Promoter Activators. Huh7 NPC1 promoter luciferase reporter, 24 h. Potency, µM (highest dose often 9.22 µM), without a hit: top-dose activation, actives largely listed as activators. 320,000 tested, 2.4% active; further: % of control where 0% means no effect; nearly all actives have a fitted effect of over 60% in size
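Stably transfected Huh7 (NPC1 promoter→luciferase), 1500 cells/well in Opti-MEM + 10% FBS, 2 h settle, then compound 24 h at 37 °C. Luminescence after 10 min with Amplite reagent.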
ELG1 genotox = qHTS screen for small molecules that induce genotoxicity in human embryonic kidney (HEK293T) cells expressing luciferase-tagged ELG1; 330,000 tested, 1.3% active; AID 504466, 2011; Potency, µM (series often up to 46 µM), for inactives: top-dose activity change, positive = activation, hits mostly activators; HEK293T ELG1-luciferase reporter, luminescence, 16 h; further: % of control where 0% means no effect; nearly all actives have a fitted effect of over 60% in size
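HEK293T cells expressing luciferase-tagged ELG1 were treated with compound or DMSO for 16 hr at 37°C. Luciferase activity was then read after 30 min with ONE-Glo at room temperature; rising signal flags genetic stress.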
Rab9 promoter act = qHTS Assay for Rab9 Promoter Activators. Huh7 Rab9 promoter-luciferase reporter, luminescence, 24 h. Potency, µM (highest dose often 9.22 µM), inactives show top-dose activation, negative = inhibition, usual class: activators. 320,000 tested, 2.8% active; further: % of control where 0% means no effect; nearly all actives have a fitted effect of over 60% in size
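Quantitative HTS format; Huh7 Rab9-luciferase reporter cells (1500/well) receive compound 2 h post-plating, incubate 24 h at 37 °C, then get luciferase reagent for 10 min before luminescence reading.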
ELG1 DNA repair = qHTS screen for small molecules that inhibit ELG1-dependent DNA repair in human embryonic kidney (HEK293T) cells expressing luciferase-tagged ELG1. HEK293T ELG1-luciferase reporter, luminescence, 16 h; DNA damage induced by 5-fluorouridine. 330,000 tested, 2.3% active. Potency, µM (top dose mostly 46.1 µM), for inactives: top-dose activity change, negative = inhibition, actives largely listed as inhibitors; further: on the % scale 0 is the no-effect control and ±100 the full control effect; nearly all actives have a fitted effect of over 55% in size
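Quantitative HTS, concentration-response format. 2,000 cells/well co-treated with 5-fluorouridine and compound, 16 hr in 5% CO2 at 37 °C; ONE-Glo luminescence read after 30 min.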
SMN2 splice enh = qHTS Assay for Enhancers of SMN2 Splice Variant Expression; Potency, µM (top dose mostly 46.1 µM), inactives show at the highest dose activity change, positive = activation, most hits filed as activators; HEK293 SMN2-luciferase splicing reporter, luminescence, 30-36 h; 210,000 tested, 2.8% active; AID 1458, 2008; further: % of control where 0% means no effect; nearly all actives have a fitted effect of over 55% in size
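HEK293 cells carry an SMN2 […]–luciferase reporter in which exon 7 inclusion puts luciferase in frame. Cells were plated 10-12 h before compound addition, then incubated 30-36 h at 37C. ONE-Glo luminescence was read; sodium butyrate at 4.5 mM final served as control.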
FLuc modulator = qHTS profiling assay for firefly luciferase inhibitor/activator using purifed enzyme and Km concentrations of substrates (counterscreen for miR-21 project) | purified FLuc, Km substrates, luminescence inhibition | Luciferin 4-monooxygenase (Photinus pyralis), P08659 | Potency, µM (highest dose often 57.5 µM), inactives show top-dose activity change, negative = inhibition, actives largely listed as inhibitors | 360,000 tested, 6.9% active;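 further: plate controls were vehicle for no effect and reference inhibitor for full effect; nearly all actives have a fitted effect of over 55% in size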
Target sequence (P08659 whole entry, looked up): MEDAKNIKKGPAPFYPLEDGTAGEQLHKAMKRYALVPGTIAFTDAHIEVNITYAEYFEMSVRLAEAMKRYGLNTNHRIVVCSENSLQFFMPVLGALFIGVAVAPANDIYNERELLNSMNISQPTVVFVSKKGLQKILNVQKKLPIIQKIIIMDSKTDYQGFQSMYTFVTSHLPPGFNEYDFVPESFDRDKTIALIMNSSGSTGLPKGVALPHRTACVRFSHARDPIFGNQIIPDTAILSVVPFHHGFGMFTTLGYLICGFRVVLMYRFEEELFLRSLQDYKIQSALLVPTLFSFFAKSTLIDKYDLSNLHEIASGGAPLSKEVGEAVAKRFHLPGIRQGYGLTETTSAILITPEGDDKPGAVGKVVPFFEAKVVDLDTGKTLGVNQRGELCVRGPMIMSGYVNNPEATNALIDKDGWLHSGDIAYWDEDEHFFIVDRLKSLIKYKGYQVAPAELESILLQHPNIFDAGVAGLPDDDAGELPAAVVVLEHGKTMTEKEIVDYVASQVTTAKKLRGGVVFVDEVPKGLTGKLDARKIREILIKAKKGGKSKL
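Biochemical qHTS of compounds, final roughly 60 µM downward over six points, against 10 nM purified firefly luciferase using Km concentrations of substrates (10 uM D-luciferin, 10 uM ATP) in Tris acetate pH 7.5 buffer; luminescence output.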
Starred values were filed as active, the others as inactive; ? = inconclusive; · = no result given. Rows were chosen to be rich in hits. Some 9.3% of all compounds tested hit in one or more screens of this group. The call rests on the fitted dose curve; in most records, active means well fitted curve in the direction sought with a large enough effect; inconclusive means small, poorly fitted or top-dose-only effect, or another doubt; inactive means no such curve, though single readings can be large; an effect the other way counts as inactive or inconclusive. Potency means the concentration at half of the fitted maximal effect.

SMILES	NPC1 prom act	ELG1 genotox	Rab9 promoter act	ELG1 DNA repair	SMN2 splice enh	FLuc modulator
COc1ccc(/C=N/NC(=O)c2ccc(Br)cc2)c(OC)c1	-3%	7%	-2%	3%	29%	15µM*
Cc1ccc(C(=O)Nc2ccc(N3CCN(C(=O)c4ccco4)CC3)cc2)c(Cl)c1	2%	-13%	0%	18µM*	·	?
COc1cc(SC)ccc1C(=O)Nc1ccncc1	0%	12%	-21%	-2%	-50%	?
CC1CCCCC12NC(=O)N(Cc1cc(=O)n3ccsc3n1)C2=O (configuration not stated)	-4%	1%	8%	0%	·	4%
CS(=O)(=O)N1CCN(c2ccccc2NC(=O)c2ccc([N+](=O)[O-])o2)CC1	-7%	-13%	-1%	23µM*	-18%	1%
O=C(/C=C/c1ccccc1)NC(=S)Nc1ncccn1	1%	4%	0%	4%	·	17µM*
Cc1ccc(Cn2nnc3c(=O)[nH]c(C4CCN(S(=O)(=O)c5ccc(S(=O)(=O)NC6CC6)cc5)CC4)nc32)cc1	-6%	-6%	0%	?	·	-1%
CSc1ccccc1C(=O)Nc1cc2c(cc1C(=O)O)OCCCO2	-2%	9%	-1%	3%	·	?
Cc1ccc(C(=O)COC(=O)CCCC(=O)Nc2cc(C(F)(F)F)ccc2Cl)cc1C	-3%	0%	-5%	-2%	-8%	2.4µM*
Cc1ccc(C(C)C)c(OC/C(O)=C(\C#N)c2nc3ccccc3[nH]2)c1	-1%	-10%	14%	16µM*	·	4%
Cc1nonc1C1CCCN1C(=O)c1cc(COc2ccc(F)cc2F)on1 (configuration not stated)	?	?	2.2µM*	?	·	9.5µM*
CCn1c(CCCOc2ccc(Cl)cc2Cl)nnc1SCC(=O)Nc1cccc(F)c1	1%	0%	-5%	22%	8%	9.5µM*
Cc1ccc(C(=O)Nc2ccc3c(c2)nc2n3CCSC2)cc1	0.71µM*	?	0.56µM*	?	·	2.7µM*
CCOC(=O)N1CCC(NC(=O)c2ccc3c(c2)N(Cc2ccccc2)C(=O)c2ccccc2S3(=O)=O)CC1	·	·	·	·	3%	-8%
CCOC(=O)N1CCN(c2ncnc3c2cnn3-c2ccc(Cl)cc2)CC1	-3%	1%	-1%	?	-53%	7%
CCOC(=O)c1sc(-c2ccc(C(F)(F)F)cc2)nc1O	1%	-2%	-2%	11%	·	?
O=C1Nc2ccccc2/C1=C/c1cnc(-c2ccccc2)[nH]1	2.8µM*	?	4µM*	?	·	?
O=C(NCc1ccccc1)c1ccc(C2SCC(=O)N2Cc2ccccc2)cc1 (configuration not stated)	8%	-7%	-2%	16µM*	-57%	-2%
CC(C)(C)c1ccc(COc2ccsc2C(=O)O)cc1	10%	18%	?	?	16%	15µM*
CCOc1ccc(CCNC(=O)C(CC(C)C)N2Cc3ccccc3C2=O)cc1OCC (configuration not stated)	·	·	·	·	·	3%
COc1cc2c(cc1NCc1ccc3c(c1)OCO3)oc1ccccc12	26%	15%	-2%	?	22µM*	?
Cc1onc(-c2ccccc2Cl)c1C(=O)Nc1ccc(S(=O)(=O)N2CCCC2)cc1	7%	-1%	1%	-12%	?	5%
COc1ccc(N=CC2=C(O)c3ccccc3C2=O)c(OC)c1	?	0.065µM*	0.71µM*	?	-60%	0.076µM*
Cc1cc(C)c(C#N)c(Sc2ccccc2N)n1	3%	?	2%	?	-2%	15µM*
COCCNc1oc(-c2ccc(C)cc2)nc1C#N	?	5.6µM*	3.5µM*	?	10µM*	12µM*
